Results as given in the supplement of paper PMC13380429.
Where a name gives a salt, the structure may show the parent alone.

Experiments:
[1] = tested on: Vero E6 infected with SARS-CoV-2; experiment: morphology score (similarity to uninfected cells); higher = more like uninfected cells; conditions: 24 h
[2] = tested on: Vero E6 infected with SARS-CoV-2; experiment: SARS-CoV-2 infection rate relative to infected DMSO; higher = more infection, active = 60 or less; conditions: 24 h

SMILES	morphology score [1]	SARS-CoV-2 infection rate [2]
Cc1c2oc3c(C)ccc(C(=O)N[C@@H]4C(=O)N[C@@H](C(C)C)C(=O)N5CCC[C@H]5C(=O)N(C)CC(=O)N(C)[C@@H](C(C)C)C(=O)O[C@@H]4C)c3nc-2c(C(=O)N[C@@H]2C(=O)N[C@@H](C(C)C)C(=O)N3CCC[C@H]3C(=O)N(C)CC(=O)N(C)[C@@H](C(C)C)C(=O)O[C@@H]2C)c(N)c1=O [actinomycin-d] (0.833333 µM)	0.164	93% (inactive)
Cc1ccc(-n2nc(C(C)(C)C)cc2NC(=O)Nc2ccc(OCCN3CCOCC3)c3ccccc23)cc1 [doramapimod] (10 µM)	0.482	86% (inactive)
Cn1cc(C(=O)C(=O)N[C@H]2CN3CCC2CC3)c2ccccc21 (10 µM)	0.181	97.5% (inactive)
[Cl][Ti][Cl].c1cc[cH-]c1.c1cc[cH-]c1 [titanocene-dichloride] (10 µM)	0.163	84% (inactive)
CN(C)c1ccc2nc3ccc(=[N+](C)C)cc-3sc2c1 [methylene-blue] (0.833333 µM)	0.152	104% (inactive)
CC(=O)[C@]1(O)Cc2c(O)c3c(c(O)c2[C@@H](O[C@H]2C[C@H](N)[C@H](O)[C@H](C)O2)C1)C(=O)c1ccccc1C3=O [idarubicin] (0.833333 µM)	-0.15	106% (inactive)
OCCNCCCOc1cccc(Cl)c1Cl (0.833333 µM)	0.093	112% (inactive)
CC(=O)N(C)c1cccc(-c2ccnc3c(C(=O)c4cccs4)cnn23)c1 [indiplon] (10 µM)	-0.213	116% (inactive)
CN(CCOc1ccc(-c2ccc3c(c2)OCO3)cc1C(C)(C)C)CC(=O)O (10 µM)	-0.0713	102% (inactive)
CC(=O)N(c1onc(C)c1C)S(=O)(=O)c1ccc(N)cc1 [sulfisoxazole-acetyl] (10 µM)	0.179	91% (inactive)
Cc1ncc(C[n+]2csc(CCO)c2C)c(N)n1 [thiamine] (10 µM)	0.119	96.5% (inactive)
CCC(=O)NC1CCc2cccc(OC)c2C1 (stereo unspecified) (10 µM)	-0.0478	93.5% (inactive)
C[C@H](N[C@@H](CCc1ccccc1)C(=O)O)C(=O)N1Cc2ccccc2C[C@H]1C(=O)O [quinaprilat] (10 µM)	0.0914	106% (inactive)
CC(C)(C)NCC(O)COc1cc(Cl)ccc1Cl (stereo unspecified) [cloranolol] (10 µM)	-0.0735	100% (inactive)
C=CC[C@]1(O)CC[C@H]2[C@@H]3CCC4=CCCC[C@@H]4[C@H]3CC[C@@]21C [allylestrenol] (10 µM)	0.0416	92.5% (inactive)
C[C@H](Cc1ccc(OCC(=O)O)cc1)NC[C@H](O)c1cccc(Cl)c1 (10 µM)	-0.0663	107% (inactive)
Nc1nc2[nH]cnc2c(=S)[nH]1 [thioguanine] (0.833333 µM)	0.218	98.5% (inactive)
COc1cc2c(NC3CCN(CC4CCCCC4)CC3)nc(N3CCCN(C(C)C)CC3)nc2cc1OCCCN1CCCCC1 (0.833333 µM)	0.165	92% (inactive)
O=C(Nc1ccc(-c2ccnc(Nc3ccc(N4CCOCC4)cc3)n2)cc1)C1CCCN1 (stereo unspecified) (10 µM)	0.607	73.5% (inactive)
COc1cc(COc2cc(N)c(Cl)cc2C(=O)CCC2CCN(CCNS(C)(=O)=O)CC2)cc(OC)c1 (0.833333 µM)	0.265	102% (inactive)

SMILES	morphology score [1]	SARS-CoV-2 infection rate [2]
Fc1ccc(C(c2ccccc2)(c2ccccc2F)n2ccnc2)cc1 (stereo unspecified) [flutrimazole] (10 µM)	0.166	108% (inactive)
N=c1ccn2c(n1)O[C@H]1[C@H](O)[C@@H](CO)O[C@H]12 [Cyclocytidine HCl] (0.833333 µM)	-0.127	114% (inactive)
O=C(OCCO)c1ccccc1O [2-hydroxyethyl-salicylate] (10 µM)	-0.198	108% (inactive)
CCn1cnc(C(=O)NC)c1C(=O)NC [ethimizol] (10 µM)	0.114	96.5% (inactive)
CC(C)N1CCN(c2ccc(OCC3COC(Cn4cncn4)(c4ccc(Cl)cc4Cl)O3)cc2)CC1 (stereo unspecified) [terconazole] (0.833333 µM)	-0.0821	106% (inactive)
CCCCCCNC(=O)n1cc(F)c(=O)[nH]c1=O [carmofur] (0.833333 µM)	0.222	96% (inactive)
Cc1ccccc1N1CCN(S(=O)(=O)C[C@]23CC[C@H](C[C@@H]2NC(=O)[C@@H](N)CCS(C)(=O)=O)C3(C)C)CC1 (10 µM)	0.049	95% (inactive)
COc1cc2nccc(Oc3ccc(NC(=O)C4(C(=O)Nc5ccc(F)cc5)CC4)cc3)c2cc1OC [cabozantinib] (0.833333 µM)	0.329	97.5% (inactive)
O=c1oc(-c2ccc(C(F)(F)F)cc2)nn1Cc1cc(Cl)ccc1O (10 µM)	0.593	39.5% (active)
COc1ccc2cc1Oc1ccc(cc1)C[C@H]1c3c(cc4c(c3Oc3cc5c(cc3OC)CCN(C)[C@@H]5C2)OCO4)CCN1C [cepharanthine] (10 µM)	0.461	77.5% (inactive)
Cc1cnc(NC(=O)Nc2cc(Br)c(C)cc2OC[C@@H]2CNCCO2)cn1 (0.833333 µM)	0.0474	111% (inactive)
Cc1cc(O)cc2c1O[C@](C)(CCC[C@H](C)CCC[C@H](C)CCCC(C)C)CC2 [D-delta-tocopherol] (10 µM)	-0.14	112% (inactive)
CCCC(CCC)C(=O)Nc1ccn([C@@H]2O[C@H](CO)[C@@H](O)C2(F)F)c(=O)n1 (0.833333 µM)	0.0484	100% (inactive)
O=C1NC(c2cccc([N+](=O)[O-])c2)=CCN1c1ccccc1O [icilin] (10 µM)	0.0675	100% (inactive)
N[C@@H](Cc1c[nH]c2ccccc12)C(=O)O [tryptophan] (10 µM)	-0.124	100% (inactive)
CCN(CC)Cc1ccc2cc(COC(=O)Nc3ccc(C(=O)NO)cc3)ccc2c1 [givinostat] (10 µM)	-0.215	112% (inactive)
CC/C(=C(\c1ccc(O)cc1)c1ccc(OCCN(C)C)cc1)c1ccccc1 [afimoxifene] (10 µM)	0.801	27.5% (active)
C[C@]12CC[C@@H]3c4ccc(O)cc4CC[C@H]3[C@@H]1CCC2=O [estrone] (10 µM)	-0.145	108% (inactive)
COc1ccc(COc2cc3oc(=O)c4cc(C(C)O)ccc4c3cc2OC)cc1 (stereo unspecified) [palomid-529] (10 µM)	0.0689	113% (inactive)
COc1ccc(NC(=O)c2ccc(-c3ccc(-c4noc(C)n4)cc3C)cc2)cc1N1CCN(C)CC1 (0.833333 µM)	0.0674	102% (inactive)

SMILES	morphology score [1]	SARS-CoV-2 infection rate [2]
CO[C@@H]1COCC[C@@H]1N[C@@H]1CC[C@@](C(=O)N2CCc3ncc(C(F)(F)F)cc3C2)(C(C)C)C1 (10 µM)	-0.21	113% (inactive)
Cc1sc2c(c1C)C(c1ccc(Cl)cc1)=N[C@@H](CC(=O)Nc1ccc(OCCOCCOCCOCCNc3cccc4c3C(=O)N(C3CCC(=O)NC3=O)C4=O)cc1)c1nnc(C)n1-2 (stereo partly specified) (10 µM)	-0.0682	100% (inactive)
O=C(Nc1cccc2c(=O)cc(-c3nnn[nH]3)oc12)c1ccc(OCCCCc2ccccc2)cc1 [pranlukast] (10 µM)	0.0454	111% (inactive)
O=[N+]([O-])c1cc(O)c(O)c([N+](=O)[O-])c1 (10 µM)	0.123	101% (inactive)
O=C1NCCN1CCN1CCC(c2cn(-c3ccc(F)cc3)c3ccc(Cl)cc23)CC1 [sertindole] (0.833333 µM)	-0.0791	106% (inactive)
CCN(CC)CC#CCOC(=O)C(O)(c1ccccc1)C1CCCCC1 (stereo unspecified) [oxybutynin] (10 µM)	0.299	98% (inactive)
CCCn1c(=O)[nH]c(=O)c2nc[nH]c21 [enprofylline] (10 µM)	0.188	94% (inactive)
CCc1nc2ccc(Cl)cn2c1C(=O)NCc1ccc(N2CCC(c3ccc(OC(F)(F)F)cc3)CC2)cc1 (10 µM)	0.0715	96% (inactive)
C[C@@H]1CN(Cc2ncccn2)C[C@H]1c1nc2c(cnn2C2CCOCC2)c(=O)[nH]1 (10 µM)	0.11	108% (inactive)
Cc1c(C2CCN(CCc3ccccc3)CC2)noc1-c1ccc(Cl)cc1 (10 µM)	0.195	84% (inactive)
O=C(O)c1ccccc1NCCc1ccccc1 [tromaril] (10 µM)	-0.0774	105% (inactive)
CCC[C@H](N[C@@H](C)C(=O)N1[C@H](C(=O)O)C[C@@H]2CCCC[C@@H]21)C(=O)O [perindoprilat] (10 µM)	0.276	104% (inactive)
CC1(C)[C@@H](OC(=O)CCC(=O)O)CC[C@]2(C)[C@H]3C(=O)C=C4[C@@H]5C[C@@](C)(C(=O)O)CC[C@]5(C)CC[C@@]4(C)[C@]3(C)CC[C@@H]12 (10 µM)	0.0746	106% (inactive)
CN1CCc2cc(Cl)c(O)cc2[C@@H](c2ccccc2)C1 (10 µM)	0.0172	108% (inactive)
N=C(N)NCCCC[C@@H]1NC(=O)CCSSC[C@@H](C(N)=O)NC(=O)[C@@H]2CCCN2C(=O)[C@H](Cc2c[nH]c3ccccc23)NC(=O)[C@H](CC(=O)O)NC(=O)CNC1=O [eptifibatide] (10 µM)	-0.125	118% (inactive)
Cc1cc(O)c2c(c1)C(=O)c1cc(O)cc(O)c1C2=O [emodin] (10 µM)	0.146	106% (inactive)
NC(=O)OCCCc1ccccc1 [phenprobamate] (10 µM)	0.0438	102% (inactive)
Nc1ccc(F)cc1NC(=O)c1ccc(CNC(=O)/C=C/c2cccnc2)cc1 [chidamide] (0.833333 µM)	-0.0654	107% (inactive)
